LASV entry inh: qHTS for Inhibitors of binding or entry into cells for Lassa Virus. Lassa virus pseudotype entry inhibition, cell reporter. Potency, µM (top dose mostly 37.9 µM), most hits filed as inhibitors. 300,000 compounds, 1.2% hits. AID 540256, 2011; calls by dose curve; tested in HEK293 cells; note: nearly all actives have a fitted effect of over 50% in size
Vaccinia mCherry: qHTS for Stage-Specific Inhibitors of Vaccinia Orthopoxvirus: mCherry Reporter Primary qHTS. Vaccinia virus mCherry reporter infection, fluorescence. 310,000 compounds, 0.63% hits. Potency, µM (highest dose often 36.5 µM), hits mostly inhibitors. AID 720579, 2013; calls by dose curve; tested in A549 cells; note: nearly all actives have a fitted effect of over 35% in size
Marburg entry inh: qHTS for inhibitors of binding or entry into cells for Marburg Virus; Marburg virus pseudotyped entry inhibition, cell reporter; Potency, µM (doses to about 37.8 µM), most hits filed as inhibitors; 300,000 compounds, 1.8% hits; AID 540276, 2011; calls by dose curve; tested in HEK293 cells
VACV Venus inh: qHTS for Stage-Specific Inhibitors of Vaccinia Orthopoxvirus: Venus Reporter Primary qHTS; Vaccinia virus Venus reporter expression, fluorescence; Potency, µM (highest dose often 36.5 µM), usual class: inhibitors; 330,000 compounds, 0.46% hits; calls by dose curve; tested in A549 cells; note: nearly all actives have a fitted effect of over 30% in size
A number is an active result; n = inactive; u = inconclusive; x = no result given; ! = not active in a repeat; [ ] = remark or other dose. Hits are enriched below; roughly 2.5% of the tested compounds scored in any of these assays.

SMILES	LASV entry inh	Vaccinia mCherry	Marburg entry inh	VACV Venus inh
COCCC1CCCCN1Cc1nc(N2CCCC2)c2cc(OC)c(OC)cc2n1 (stereo not given)	x	n	x	n
COc1cc2cc(CN(Cc3cccs3)C(=S)Nc3cccc(C)c3)c(=O)[nH]c2cc1OC	n	x	n	x
COC1=C[C@H](C(=O)NCc2ccccn2)[C@@]2(C)Cc3ccccc3[C@@H]2CC1=O	x	x	n	x
Cc1ccc2nc(CSc3nc(C)ccc3C#N)[nH]c2c1	1.03µM	x	2.31µM	x
COc1cc(CN(C)c2ncnc3sccc23)ccc1OC(F)F	n	n	2.82µM	n
Cc1c(C(=O)NCc2ccc(F)cc2)sc2ncnc(NCC3CCCO3)c12 (stereo not given)	x	n	x	n
CCN(Cc1ccncc1)Cc1ccc2c(c1)CN(C(=O)c1cccc3c(C)c(C)[nH]c13)CCO2	x	n	x	n
CN(CCO)C(=O)c1cn(C2CCCN(Cc3ccc4ccccc4c3)C2)nn1 (stereo not given)	x	n	x	n
COc1ccc(C(NC(=O)C(C)C)c2ccc3cccnc3c2O)cc1 (stereo not given)	2.51µM	4.47µM	u	u
COc1cccc([C@H]2/C(=C(\O)c3ccc4c(c3)OCCO4)C(=O)C(=O)N2CCN(C)C)c1	x	x	n	x
O=C(CN1CCOCC1)N/N=C/c1c(O)ccc2ccccc12	11µM	u	u	u
CC=CCCN1C=C(C(C)=O)C(c2ccccc2)NC1=O (stereo not given)	x	x	n	x
Cc1ccc2nc(NC(=O)CSCC(=O)OCC(=O)c3ccc(Br)cc3)sc2c1	7.94µM	n	3.16µM	n
Cc1cc(C)nc(-n2ncc3c2CC(c2cccc(Cl)c2)CC3=O)n1 (stereo not given)	u	10µM	5.6µM	u
CCCCc1ccc(NC(=O)COC(=O)c2ccccc2OCC(=O)Nc2ccc(Br)cc2)cc1	x	n	x	n
CCCN1CNc2c(c(=O)[nH]c(=S)n2CCc2c(OC)cccc2OC)C1	x	n	x	n
COc1ccc(CNCCC(c2ccc(F)cc2)c2ccc(OC)cc2)cc1 (stereo not given)	13µM	u	11µM	u
CCN1CCN(c2cc(C)c3cc(NC(=S)NCCCN4CCc5ccccc5C4)ccc3n2)CC1	n	u	13µM	n
CCOC(=O)c1c(NC(=O)CSc2nnnn2-c2ccccc2)sc2c1CC(C)(C)NC2(C)C	u	n	u	u
O=C(c1ccc2c(Cl)c3c(nc2c1)CCCC3)N1CCC(N2CCCCC2)CC1	u	n	4.6µM	u
COc1ccc(N(C)S(=O)(=O)c2ccc(C)cc2)c([N+](=O)[O-])c1	13µM	n	n	n
COc1cc2c(NC3CCN(C)CC3)nc(N3CCCN(C)CC3)nc2cc1OCCCCCN	x	n	x	u
OC[C@H]1O[C@H](C#Cc2ccccc2)C=C[C@@H]1O	u	x	n	x
Cc1nc2cc(NCc3nc4ccccc4n3Cc3ccccc3)ccc2n1C	u	u	10µM	n
CN(C)CC(C)(C)CNC(=O)c1cnn(-c2nccc(-c3ccc4c(c3)OCO4)n2)c1-c1ccco1	x	n	x	n
SMILES	LASV entry inh	Vaccinia mCherry	Marburg entry inh	VACV Venus inh
COC(=O)c1c(NC(=O)CSc2ncnc3c2cnn3-c2ccccc2Cl)sc2c1CCCC2	5.8µM	x	u	x
COc1cc(OC)cc(-c2nnc(NC(=O)CCS(=O)(=O)c3ccccc3)o2)c1	n	6.3µM	n	u
CCNC(=O)OCCC12CC3CC(CC(C3)C1)C2	n	n	n	n
O=C(O)C[C@H](SCc1ccc(C(=O)O)o1)C(=O)O	x	x	n	x
CCS(=O)(=O)Nc1ccc(C2=NN(C(=O)c3ccco3)C(c3cccc(F)c3)C2)cc1 (stereo not given)	x	n	x	u
O=C(O)c1cccc(-c2nnn(Cc3ccccc3Cl)n2)c1	8.2µM	n	6.3µM	n
C=CCNCC(=O)N1N=C(c2ccc3ccccc3c2)CC1c1ccc(OC)cc1 (stereo not given)	n	u	8.9µM	u
O=C(CN1C2CCCC1CC(NC(=O)C1CCCCC1)C2)Nc1ccccc1C(F)(F)F (stereo not given)	u	n	u	n
CCN(C)c1ccc(/C=C/c2ccnc3ccccc23)cc1	x	n	x	n
COc1cccc2c1[C@H](C=Cc1ccccc1)[C@@H]([C@H](O)CN=[N+]=[N-])OC2	x	x	n	x
Cn1cnnc1Sc1ccc(CN2CCOc3ccc(C4=CCCCC4)cc3C2)o1	x	n	x	n
CN(CC(=O)Nc1cccc(S(=O)(=O)NC2=NCCCCC2)c1)Cc1ccc(C(C)(C)C)cc1	u	n	u	n
CC(NC(=O)c1ccco1)c1nnc2n1CCN(Cc1ccc(N3CCCC3)cc1)CC2 (stereo not given)	x	n	x	n
CCNC(=O)c1ccc(C2SCC(=O)N2CCc2ccccc2)cc1 (stereo not given)	u	n	n	n
CN(C(=O)c1cccc(Nc2ccc(-c3ccc4c(c3)OCCO4)nn2)c1)C1CCCCC1	14µM	x	u	u
CCOC(=O)N/N=C(\C)c1ccc(Br)cc1	n	n	u	n
CC(C)Cc1ccc(CN2CCCC(NC(=O)c3ccnn3C)C2)cc1 (stereo not given)	u	n	10µM	n
COc1cccc(/C=N/n2c(SC)nnc2-c2ccccc2)c1OC	11µM	n[1.46 µM]	u	n
CC(C)=CCC/C(C)=C/CNC(=O)C[C@H]1C[C@H](C(=O)N2CCOCC2)[C@@]2(CCC3CCCC3)c3[nH]c4cc(-c5ccco5)ccc4c3CCN2C1=O	x	u	n	u
COc1cc(NC(=O)c2cc(C(C)C)on2)c(OC)cc1Cl	u	n	15µM	n
C/C(N)=C(/C#N)C(=O)CSc1nnc(-c2ccccc2Br)o1	u	x	6.3µM	n
O=C(CCc1nc2ccccc2c(=O)[nH]1)N1CCN(S(=O)(=O)c2ccccc2Br)CC1	n	u	n	10µM
O=[N+]([O-])c1ccc(Cl)cc1C=NNc1ccccn1	u	n	n	n
COc1ccccc1N1CCN(c2ncnc3c2cnn3-c2cc(Cl)ccc2C)CC1	n	10µM	x	10µM
O=C(O)CC(CC(=O)Nc1ccc(-n2ccc(C(F)(F)F)n2)cc1)c1ccccc1 (stereo not given)	n	n	n	n
SMILES	LASV entry inh	Vaccinia mCherry	Marburg entry inh	VACV Venus inh
Cc1ccsc1C(=O)NCCC(c1ccccc1)c1ccccc1	u	n	12.6µM	n
CCOC(=O)C(C)Oc1cccc2c(=O)n(CC(=O)NCc3ccc4c(c3)OCO4)ccc12 (stereo not given)	x	100µM	x	u
COc1ccccc1OCCn1cc(/C=N/NC(N)=S)c2ccccc21	x	u	x	1.26µM
COC(=O)C(C)(N)Cc1ccc(O)cc1 (stereo not given)	u	n	2.8µM!	n
CC(=O)c1ccc(NC(=O)c2ccc(N3CCCC3=O)cc2)cc1	n	n	n	n
COc1ccc(S(=O)(=O)N2N=C(c3ccc(NS(C)(=O)=O)cc3)CC2c2ccco2)cc1 (stereo not given)	0.65µM	x	n	x
Nc1nonc1-c1nc2cnccc2n1C1CCCCC1	n	x	x	x
Cn1nc(-c2ccc(Cl)cc2)nc2c(=O)n(C)c(=O)nc1-2	x	2µM	n	2µM
NC(=O)Cn1c(=O)n(Cc2ccco2)c(=O)c2c3c(sc21)CCCCC3	n	x	n	x
CN(c1cccc(NC(=O)c2ccc(Cl)c(S(=O)(=O)Nc3ccccc3)c2)c1)S(C)(=O)=O	n	n	3.66µM	u
O=C(c1cccs1)N1CCc2ccccc21	n	n	n	n
COc1ccc(NC(=O)c2c(C)oc3ccc(O)c(CN4CCC(C)CC4)c23)cc1	u	n	11µM	n

Screens deposited in PubChem BioAssay by National Center for Advancing Translational Sciences (NCATS).
